Screens (PubChem)
KCNQ2 inh: inhibitors of rat KCNQ2 potassium channel | O88943 | CHO-K1 KCNQ2, FluxOR thallium flux, 20 min; active compounds read low | B-score at 10 µM | 310,000 compounds, 1.1% hits | AID 2156;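 active means fluorescence ratio B-score at most minus 3 library SDs, with starting brightness B-score within 2 library SDs, cut at about -5.5 in these data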
Target sequence (O88943 whole entry, looked up): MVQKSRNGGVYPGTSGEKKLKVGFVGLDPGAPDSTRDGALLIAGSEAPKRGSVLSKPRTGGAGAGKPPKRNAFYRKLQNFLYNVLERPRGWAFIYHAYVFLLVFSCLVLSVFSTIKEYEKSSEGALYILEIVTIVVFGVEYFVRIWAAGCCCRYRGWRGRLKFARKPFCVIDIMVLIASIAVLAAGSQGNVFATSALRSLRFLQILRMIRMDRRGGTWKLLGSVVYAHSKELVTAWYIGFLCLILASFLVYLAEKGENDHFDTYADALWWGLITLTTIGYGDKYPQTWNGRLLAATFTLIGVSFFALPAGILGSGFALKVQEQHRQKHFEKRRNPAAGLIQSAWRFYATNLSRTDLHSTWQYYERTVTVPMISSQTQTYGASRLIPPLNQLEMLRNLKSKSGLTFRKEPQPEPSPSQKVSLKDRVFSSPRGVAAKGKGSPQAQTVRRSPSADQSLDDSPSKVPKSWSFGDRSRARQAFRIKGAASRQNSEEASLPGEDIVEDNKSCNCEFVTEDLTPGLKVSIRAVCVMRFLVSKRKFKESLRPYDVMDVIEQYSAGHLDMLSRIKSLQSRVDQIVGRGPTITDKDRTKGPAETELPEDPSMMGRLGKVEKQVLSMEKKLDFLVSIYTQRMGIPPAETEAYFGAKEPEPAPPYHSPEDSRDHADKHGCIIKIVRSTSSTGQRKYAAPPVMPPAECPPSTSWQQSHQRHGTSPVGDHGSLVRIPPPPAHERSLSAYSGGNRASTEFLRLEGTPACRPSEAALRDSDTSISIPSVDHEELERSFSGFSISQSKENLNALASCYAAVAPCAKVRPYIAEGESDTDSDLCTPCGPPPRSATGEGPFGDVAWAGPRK
KCNQ2 pot: potentiators of rat KCNQ2 potassium channel | B-score at 10 µM | O88943 | CHO-K1 KCNQ2, FluxOR thallium flux fluorescence; active compounds read high | AID 2239 | 310,000 compounds, 0.54% hits;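 active means fluorescence ratio B-score at least 3 SD of library B-scores, with initial fluorescence B-score within 3 of them, cut at about 5.3 in these data; same plate scores as AID 2156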;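 further: B-score of peak minus minimum over baseline fluorescence ratio after K+ and Tl+ stimulus; positive B-score means potentiation of KCNQ2 with more thallium influx and brighter signal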
Kir21 conf inh: confirmation of mouse Kir2.1 potassium channel inhibitors. shares compounds with KCNQ2 pot. Kir2.1-expressing cells, FluxOR thallium flux fluorescence; active compounds read low. Tl flux remaining, % of negative control (active compounds read low), % at 10 µM. 2,300 compounds, 41% hits;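 active means Primary-screen hit whose thallium flux fell at least 3 control SD below untreated wells in both duplicates, with normal baseline fluorescence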
HEK293 Tl flux: alters thallium flux in parental HEK293 cells, Kir2.1 counter-screen. 2,300 compounds, 19% hits. AID 2105. shares compounds with KCNQ2 pot. FluxOR signal as % of negative control (100 = no effect), % at 10 µM. FluxOR thallium flux fluorescence; 0% = unstimulated blank wells;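 active means dye signal at least 3 control SD above or below untreated wells in both duplicates, raw fluorescence within 3, either direction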;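 further: percent is based on the flux ratio of peak minus minimum fluorescence over baseline F0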
CHO-K1 Tl ctr: counter-screen for KCNQ2 potentiators: effect in parental CHO-K1 cells. shares compounds with KCNQ2 pot. FluxOR thallium flux fluorescence; zero = vehicle mean+3SD, 100% = vehicle-minus-blank window. activity increase over 3SD of controls, % at 10 µM. 1,200 compounds, 43% hits;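 active means signal rise of at least 3 SD above the untreated control mean, in both duplicate wells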;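 further: counter screen of KCNQ2 potentiator hits so any rise reflects channel-independent effects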
KCNQ1 sel pot: human KCNQ1 counter-target activity of KCNQ2 potentiators; shares compounds with KCNQ2 pot; CHO KCNQ1 stable, FluxOR thallium flux fluorescence; beyond 3SD, as % of vehicle-control signal; activation over 3SD threshold, % at 10 µM; 1,200 compounds, 28% hits; AID 2283;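 active means fluorescence ratio rise of at least 3 SD of vehicle wells above their mean, in both replicate wells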
KCNQ2 pot confirm: rat KCNQ2 channel potentiator confirmation; shares compounds with KCNQ2 pot; CHO-KCNQ2 cells, FluxOR thallium flux fluorescence; potentiation, less the hit threshold, % at 10 µM; 1,200 compounds, 68% hits;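 active means fluorescence ratio rising 3 SD or more over the vehicle control mean in both replicates, plus primary screen hit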;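 further: peak minus minimum thallium fluorescence divided by baseline after K/Tl stimulus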
Kir21 spec: mouse Kir2.1 off-target activity of KCNQ2 potentiators. shares compounds with KCNQ2 pot. HEK293 Kir2.1, FluxOR thallium flux fluorescence. 1,200 compounds, 2% hits. activity over 3SD threshold, % at 10 µM;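 active means fluorescence ratio rise of at least 3 SD above the vehicle-control mean, seen in both replicates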
KCNQ2 W236L pot: rat KCNQ2 W236L mutant potentiation by KCNQ2 potentiators; shares compounds with KCNQ2 pot; current increase over 3SD of negative controls (%), active compounds read high, % at 25 µM; 940 compounds, 10% hits; CHO KCNQ2-W236L, automated patch clamp current; AID 2558;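 active means current increase at least 3 SD of the untreated controls above them in both duplicate recordings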
Of the large screens only hits and unclear results are named; the others gave an inactive call (follow-up assays come after a bar, where shown). Only some compounds are listed: those with a hit (about 1.6% of all), similar ones and a draw of the others.

CCC1(C)CC(C(CC(=O)O)c2ccc(C)cc2)CCO1 (configuration not stated)	none
CC(NCCCOc1cccc2ccccc12)c1ccccc1 (configuration not stated)	none (no result: KCNQ2 pot) | Kir21 conf inh 14.0% | HEK293 Tl flux inactive
CCc1ccc(N(CC(=O)NC(C)C)C(=O)CCC(=O)Nc2nccs2)cc1	none
CCOC(=O)c1sc2ncnc(NCC(c3cccs3)N(C)C)c2c1C (configuration not stated)	KCNQ2 pot 7.72 | Kir21 conf inh inactive | HEK293 Tl flux 252.5% | CHO-K1 Tl ctr inactive | KCNQ1 sel pot 0.2 | KCNQ2 pot confirm 32.5 | Kir21 spec inactive | KCNQ2 W236L pot inactive
FC(F)(F)c1cccnc1Oc1ccc(C2=NCCS2)cc1	KCNQ2 pot 5.4 | Kir21 conf inh inactive | HEK293 Tl flux inactive | CHO-K1 Tl ctr inactive | KCNQ1 sel pot 30 | KCNQ2 pot confirm 13 | Kir21 spec inactive | KCNQ2 W236L pot inactive
O=C(c1ccc(Cl)c(Cl)c1)N1CCC(=O)N(C(CO)Cc2ccccc2)CC1 (configuration not stated)	none
CC(O)CNc1nc2ccccc2n1-c1ncnc2sc3c(c12)CCC3 (configuration not stated)	none (no result: KCNQ2 pot) | Kir21 conf inh 78% | HEK293 Tl flux inactive
O=C(N/C(=C\c1ccccc1)C(=O)N1CCCCC1)c1ccco1	none
Cc1cccc(NC(=O)CSc2ncnc3sc(C)cc23)c1	none (no result: KCNQ2 pot)
CCn1nc(NC(=O)C(C)(C)C)c2cc3cccc(C)c3nc21	KCNQ2 pot 8.5 | Kir21 conf inh inactive | HEK293 Tl flux inactive | CHO-K1 Tl ctr 19.8 | KCNQ1 sel pot 3.4 | KCNQ2 pot confirm inactive | Kir21 spec inactive | KCNQ2 W236L pot inactive
COC(=O)c1ccccc1NC(=O)COC(=O)CO/N=C(\C)c1ccc2c(c1)OCO2	none (no result: KCNQ2 pot)
C=CCNCCOc1c(C)cc(C)cc1Cl	none
CCCCNC(=S)NC(=O)c1ccc([N+](=O)[O-])cc1	KCNQ2 pot 8.79 | Kir21 conf inh inactive | HEK293 Tl flux 188.0% | CHO-K1 Tl ctr 2.5 | KCNQ1 sel pot 14.1 | KCNQ2 pot confirm 10.3 | Kir21 spec inactive | KCNQ2 W236L pot inactive
COc1ccc(C)cc1NC(=O)CCNC(=O)Cn1ccc2ccccc2c1=O	none (no result: KCNQ2 pot)
COc1ccc(CNC(=O)CN(Cc2ccco2)C(=O)CNS(=O)(=O)c2ccc(F)cc2)cc1	none (no result: KCNQ2 pot)
COc1ccc(C(=O)NCCS(=O)(=O)N2CCCC2)cc1	none (no result: KCNQ2 pot)
CCn1c(SC/C=C/c2ccccc2)nnc1-c1cccs1	none (no result: KCNQ2 pot) | Kir21 conf inh 48% | HEK293 Tl flux inactive
CCc1nc(-n2[nH]c(=O)c3ccccc3c2=O)c2c3c(sc2n1)CCCC3	none (no result: KCNQ2 pot)
CCc1ccc(OCCCCN(C)Cc2ccccc2)cc1	none (no result: KCNQ2 pot) | Kir21 conf inh 26% | HEK293 Tl flux inactive
COc1ccc(OC)c(N(C)S(=O)(=O)c2cc3c(cc2C)NC(=O)CO3)c1	none
CCCC/C=C/C(NC(=O)c1ccc(-c2ccccc2)cc1)c1ccccc1 (configuration not stated)	none
O=c1c2cc(Br)ccc2nc(-c2ccc([N+](=O)[O-])cc2)n1O	KCNQ2 pot 9.8 | Kir21 conf inh inactive | HEK293 Tl flux 383% | CHO-K1 Tl ctr inactive | KCNQ1 sel pot 65 | KCNQ2 pot confirm 51 | Kir21 spec inactive | KCNQ2 W236L pot inactive
COc1ccc(OC)c(S(=O)(=O)N2CCN(c3ccccc3)CC2)c1	none
COCCNC(=O)Cc1cn(C)c2ccccc12	none
c1ccc(-c2nc(N3CCNCC3)nc3ccccc23)cc1	none (no result: KCNQ2 pot) | Kir21 conf inh 50% | HEK293 Tl flux inactive
Fc1ccc(CNCCC(Cc2ccccc2)c2ccco2)cc1 (configuration not stated)	none (no result: KCNQ2 pot) | Kir21 conf inh 17.5% | HEK293 Tl flux 70.5%
CCCCn1c2c(c3ccccc31)CCc1nonc1-2	none
CC(C)(C)OC(=O)N[C@@H](Cc1ccccc1)c1nnc(S(=O)(=O)Cc2cccc(F)c2)o1	none (no result: KCNQ2 pot)
CCN(CC)S(=O)(=O)c1cc(NC(=O)CNc2cccc(S(=O)(=O)N3CCOCC3)c2)ccc1C	none
CCN1CCN(C(=O)CS(=O)Cc2nc(-c3cccc(C)c3)oc2C)CC1 (configuration not stated)	none (no result: KCNQ2 pot)
O=C(Cc1ccccc1)NCCSCc1ccc(Cl)cc1	none
CC(=O)N1CCOc2ccc(S(=O)(=O)NCCc3ccc(C)cc3)cc21	none (no result: KCNQ2 pot)
CN(Cc1ccccc1)C(=O)COC(=O)c1ccccc1NS(=O)(=O)c1cccc(N)c1	none (no result: KCNQ2 pot)
CCCn1c(C)nc2c(c1=O)c1nc3ccccc3nc1n2CCC1=CCCCC1	none (no result: KCNQ2 pot)
CCc1ccc2c(CN3CCN(Cc4ccccc4)CC3)cc(=O)oc2c1	none (no result: KCNQ2 pot)
CCN(CC)C(=S)SCC(=O)Nc1ccc(F)cc1	KCNQ2 pot 6.4 | Kir21 conf inh inactive | HEK293 Tl flux inactive | CHO-K1 Tl ctr inactive | KCNQ1 sel pot inactive | KCNQ2 pot confirm 3.2 | Kir21 spec inactive | KCNQ2 W236L pot inactive
CCC1(c2ccccc2)NC(=S)N(c2ccc(C)c(C)c2)N1 (configuration not stated)	KCNQ2 pot 12.9 | Kir21 conf inh inactive | HEK293 Tl flux 435.0% | CHO-K1 Tl ctr inactive | KCNQ1 sel pot inactive | KCNQ2 pot confirm 55.2 | Kir21 spec inactive | KCNQ2 W236L pot inactive
CCn1c(SCCOc2ccc(Cl)cc2)nnc1-c1cccs1	none (no result: KCNQ2 pot) | Kir21 conf inh 69.0% | HEK293 Tl flux inactive
O=C(NCc1ccc(F)cc1)Nc1ccc(Cl)cc1	none
C=CCNC(=O)c1onc(CSc2ccc(F)cc2)c1C(=O)NCCOC	none
COc1cc(CNCCO)cc(Cl)c1OCc1ccccc1Cl	none (no result: KCNQ2 pot)
CCN(c1ccccc1)S(=O)(=O)c1ccc(C(C(=O)OC)C(=O)OC)c([N+](=O)[O-])c1	none (no result: KCNQ2 pot)
